# Experimental data published in article PMC7862700, “An all-to-all approach to the identification of sequence-specific readers for epigenetic DNA modifications on cytosine”.
# Columns and labels:
# Assay in all cases: DAPPL (digital affinity profiling via proximity ligation, sequencing); 10 mM Tris-HCl pH 7.5, 50 mM NaCl, 1 mM DTT, 4% glycerol, room temperature, 30 min; GST-TFs on glutathione beads, 16-mer random dsDNA library, 0.1% formaldehyde crosslink after washing; high values mean tight binding
# Conditions in all cases: protein: recombinant; tags: N-terminal GST; dsDNA, one strand shown
# ETV1 = ETV1 (Homo sapiens, UniProt P50549 1-477)
# Chain of ETV1 (P50549 whole entry, the tested form may be a part): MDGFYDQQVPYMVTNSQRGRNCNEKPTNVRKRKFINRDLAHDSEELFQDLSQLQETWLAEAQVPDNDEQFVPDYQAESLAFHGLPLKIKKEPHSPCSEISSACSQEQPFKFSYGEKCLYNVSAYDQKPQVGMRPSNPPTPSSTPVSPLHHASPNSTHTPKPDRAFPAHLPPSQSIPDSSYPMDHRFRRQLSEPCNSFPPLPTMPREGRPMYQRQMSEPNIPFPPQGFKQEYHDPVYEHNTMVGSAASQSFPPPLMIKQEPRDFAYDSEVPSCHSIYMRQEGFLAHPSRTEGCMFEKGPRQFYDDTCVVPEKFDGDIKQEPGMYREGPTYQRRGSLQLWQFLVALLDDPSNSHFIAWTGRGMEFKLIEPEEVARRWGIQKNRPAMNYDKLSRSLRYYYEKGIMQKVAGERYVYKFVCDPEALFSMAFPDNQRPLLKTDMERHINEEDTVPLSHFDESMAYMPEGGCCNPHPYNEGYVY
# In short: (§1)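 GST fusions of human transcription factors were expressed in yeast and captured with glutathione beads. Once given DNA barcodes and pooled alongside a tag-only sample, they were incubated for 30 min at room temperature with 200 nmole of a random double-stranded 16-mer DNA library in Tris/NaCl/DTT/glycerol buffer, then washed, crosslinked (0.1% formaldehyde), proximity-ligated, PCR-amplified and sequenced on an Illumina NextSeq500. The binding signal of each hexamer is its read frequency for a factor divided by its frequency for the tag-only sample.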
# ERF = biological target: T1, ERF (Homo sapiens, UniProt P50548 1-548)
# T1 sequence: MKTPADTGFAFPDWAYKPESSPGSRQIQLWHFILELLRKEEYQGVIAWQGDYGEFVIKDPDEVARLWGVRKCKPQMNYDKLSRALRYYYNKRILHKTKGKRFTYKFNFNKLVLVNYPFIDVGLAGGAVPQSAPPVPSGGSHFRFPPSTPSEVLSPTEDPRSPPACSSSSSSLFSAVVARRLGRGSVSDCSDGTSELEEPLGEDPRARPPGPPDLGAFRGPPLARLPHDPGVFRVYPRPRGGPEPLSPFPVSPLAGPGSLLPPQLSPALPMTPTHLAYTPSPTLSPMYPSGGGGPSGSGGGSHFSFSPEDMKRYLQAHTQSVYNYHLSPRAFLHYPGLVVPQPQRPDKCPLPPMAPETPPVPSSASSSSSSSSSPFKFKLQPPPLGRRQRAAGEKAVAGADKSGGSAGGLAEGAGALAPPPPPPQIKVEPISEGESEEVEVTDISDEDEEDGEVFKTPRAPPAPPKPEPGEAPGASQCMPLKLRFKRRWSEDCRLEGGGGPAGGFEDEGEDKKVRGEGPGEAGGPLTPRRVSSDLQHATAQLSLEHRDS
# In short: as §1
# ETV3L = biological target: T2, ETV3L (Homo sapiens, UniProt Q6ZN32 1-361)
# T2 sequence: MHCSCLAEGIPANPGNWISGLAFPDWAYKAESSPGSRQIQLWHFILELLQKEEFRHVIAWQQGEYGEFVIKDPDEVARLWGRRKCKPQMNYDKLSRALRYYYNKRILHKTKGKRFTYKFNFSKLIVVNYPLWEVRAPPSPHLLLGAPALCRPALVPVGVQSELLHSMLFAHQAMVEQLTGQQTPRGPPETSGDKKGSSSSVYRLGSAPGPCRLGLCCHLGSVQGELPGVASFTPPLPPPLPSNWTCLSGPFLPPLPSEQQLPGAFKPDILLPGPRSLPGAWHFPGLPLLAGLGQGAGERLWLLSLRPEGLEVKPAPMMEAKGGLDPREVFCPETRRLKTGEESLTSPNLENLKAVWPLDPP
# In short: as §1
# ETS2 = biological target: T3, ETS2 (Homo sapiens, UniProt P15036 1-469)
# T3 sequence: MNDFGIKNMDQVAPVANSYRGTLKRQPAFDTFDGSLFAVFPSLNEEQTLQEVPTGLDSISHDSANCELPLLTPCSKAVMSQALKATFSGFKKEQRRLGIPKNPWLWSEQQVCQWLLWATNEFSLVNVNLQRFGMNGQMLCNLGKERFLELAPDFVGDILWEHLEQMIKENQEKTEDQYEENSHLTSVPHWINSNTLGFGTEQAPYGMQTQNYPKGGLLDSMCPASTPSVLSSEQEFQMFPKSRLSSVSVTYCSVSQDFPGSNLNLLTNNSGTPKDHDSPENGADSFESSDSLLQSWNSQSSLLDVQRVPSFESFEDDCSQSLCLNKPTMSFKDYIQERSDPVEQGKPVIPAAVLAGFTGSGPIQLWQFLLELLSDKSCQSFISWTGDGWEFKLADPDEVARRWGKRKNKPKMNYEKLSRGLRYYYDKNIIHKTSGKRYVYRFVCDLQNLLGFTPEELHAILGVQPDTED
# In short: as §1
# SPDEF = biological target: T4, SPDEF (Homo sapiens, UniProt O95238 1-335)
# T4 sequence: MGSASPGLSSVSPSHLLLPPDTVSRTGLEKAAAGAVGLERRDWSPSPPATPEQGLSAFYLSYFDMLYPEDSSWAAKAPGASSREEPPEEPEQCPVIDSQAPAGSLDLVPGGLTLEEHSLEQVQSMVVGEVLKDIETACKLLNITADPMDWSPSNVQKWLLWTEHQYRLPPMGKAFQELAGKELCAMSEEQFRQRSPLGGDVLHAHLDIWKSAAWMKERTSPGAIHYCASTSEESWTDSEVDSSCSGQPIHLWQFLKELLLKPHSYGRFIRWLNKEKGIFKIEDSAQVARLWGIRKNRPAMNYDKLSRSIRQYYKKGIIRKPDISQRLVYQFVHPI
# In short: as §1
# ETV7 = biological target: T5, ETV7 (Homo sapiens, UniProt Q9Y603 1-341)
# T5 sequence: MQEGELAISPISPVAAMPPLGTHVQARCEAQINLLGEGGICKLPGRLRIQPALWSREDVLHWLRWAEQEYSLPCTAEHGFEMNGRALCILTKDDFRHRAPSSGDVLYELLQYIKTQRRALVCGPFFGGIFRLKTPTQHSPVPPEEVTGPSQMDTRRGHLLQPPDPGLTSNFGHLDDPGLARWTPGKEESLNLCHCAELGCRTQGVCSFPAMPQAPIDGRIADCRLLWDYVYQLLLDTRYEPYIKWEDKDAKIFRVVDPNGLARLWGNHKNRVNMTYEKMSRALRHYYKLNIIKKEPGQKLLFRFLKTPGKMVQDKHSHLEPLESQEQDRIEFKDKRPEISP
# In short: as §1
# ELF5 = biological target: T6, ELF5 (Homo sapiens, UniProt Q9UKW6-2 1-255)
# T6 sequence: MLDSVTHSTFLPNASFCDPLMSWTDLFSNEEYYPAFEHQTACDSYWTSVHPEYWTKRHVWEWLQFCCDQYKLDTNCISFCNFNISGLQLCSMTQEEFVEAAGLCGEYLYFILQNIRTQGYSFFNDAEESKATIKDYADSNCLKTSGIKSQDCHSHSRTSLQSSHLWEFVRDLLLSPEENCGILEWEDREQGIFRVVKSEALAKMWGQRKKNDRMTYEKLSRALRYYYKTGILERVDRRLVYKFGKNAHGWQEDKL
# In short: as §1
# ETV3 = biological target: T7, ETV3 (Homo sapiens, UniProt P41162-2 1-143)
# T7 sequence: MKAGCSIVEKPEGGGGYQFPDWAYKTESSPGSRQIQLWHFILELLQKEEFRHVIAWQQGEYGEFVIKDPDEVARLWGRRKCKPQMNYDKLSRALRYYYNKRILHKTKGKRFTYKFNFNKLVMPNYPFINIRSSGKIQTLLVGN
# In short: as §1
# ETV6 = ETV6 (Homo sapiens, UniProt P41212 1-452)
# Chain of ETV6 (P41212 whole entry): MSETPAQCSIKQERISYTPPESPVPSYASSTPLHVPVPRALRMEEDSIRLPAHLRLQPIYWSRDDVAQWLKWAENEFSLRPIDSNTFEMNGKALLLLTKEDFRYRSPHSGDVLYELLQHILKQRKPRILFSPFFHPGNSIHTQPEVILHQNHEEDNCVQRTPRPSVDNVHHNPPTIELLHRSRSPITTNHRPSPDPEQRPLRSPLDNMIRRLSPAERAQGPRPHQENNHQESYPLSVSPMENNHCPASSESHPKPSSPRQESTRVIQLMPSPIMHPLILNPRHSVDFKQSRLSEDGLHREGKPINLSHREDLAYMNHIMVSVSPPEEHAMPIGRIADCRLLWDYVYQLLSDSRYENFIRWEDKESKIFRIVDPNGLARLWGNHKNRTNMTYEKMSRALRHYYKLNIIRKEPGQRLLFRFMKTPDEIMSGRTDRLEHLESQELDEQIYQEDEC
# In short: as §1
sequence,measurement,setting,value
TTAAGC,binding signal,ETV1,"1.11 fold enrichment (6-mer frequency, TF over GST control)"
same,binding signal,ERF,"1.21 fold enrichment (6-mer frequency, TF over GST control)"
same,binding signal,ETV3L,"1.22 fold enrichment (6-mer frequency, TF over GST control)"
same,binding signal,ETS2,"1.13 fold enrichment (6-mer frequency, TF over GST control)"
same,binding signal,SPDEF,"1.04 fold enrichment (6-mer frequency, TF over GST control)"
same,binding signal,ETV7,"1.13 fold enrichment (6-mer frequency, TF over GST control)"
same,binding signal,ELF5,"1.14 fold enrichment (6-mer frequency, TF over GST control)"
same,binding signal,ETV3,"1.22 fold enrichment (6-mer frequency, TF over GST control)"
same,binding signal,ETV6,"1.06 fold enrichment (6-mer frequency, TF over GST control)"
